Bioassay records as filed in PubChem.
KKLEB cytotox: cytotoxicity in KKLEB CF airway cells, primary screen, cytotoxicity control for CF NF-kB inhibitor project, cell-based, uHTS, fluorescence assay plates | KKLEB CF airway cells viability, ATPlite luminescence, overnight; hits give low values; cells stimulated with P. aeruginosa culture filtrate | activity change (cytotoxicity), % at 5 µM | 360,000 compounds, 0.36% hits;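 active = corrected activity change at or below -50% at 5 µM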
HIF-2a inh: HIF-2a reporter inhibitors, primary screen, luminescence, 786-0 RCC cells | AID 624352, 2012 | 786-0 RCC cells HIF-2a reporter, luciferase luminescence, overnight | inhibition, % at 18.8 µM | 360,000 compounds, 0.72% hits;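 active = inhibition of the luminescence signal of 40% or more relative to plate controls, in a single-dose primary screen at 18.75 µM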
CF NFkB inh: inhibitors of PAF-induced NF-kB signaling, primary screen, cell-based, GFP fluorescence, uHTS. KKLEB NF-kB-GFP reporter, GFP fluorescence overnight. inhibition, % at 5 µM. 360,000 compounds, 0.86% hits. AID 588850, 2011;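 active = at least 50% inhibition at 5 µM, scaled per plate between neutral and stimulator controls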;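 note: PAF is a Pseudomonas aeruginosa culture filtrate used as stimulus; plate controls were PAF-stimulated DMSO wells for no effect and unstimulated DMSO wells for full effect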
Shn3 3UTR inh: reduction of Shn3 3'UTR firefly luciferase signal, primary screen, Schnurri-3 inhibitor project, cell-based, Clone20 osteoblasts, set 2; Clone20 osteoblast Shn3 3'UTR firefly luciferase, 24 h; inhibition, % at 12.5 µM; 360,000 compounds, 0.52% hits;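 active = mean inhibition of at least 75% with every replicate also reaching 75%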;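 note: 0% = median of neutral control wells and 100% = pilot-screen positive control compound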
Peg3 prom inh: Peg3 promoter-driven luciferase inhibitors, primary screen, cell-based, HeLa, luciferase luminescence; HeLa PEG-Prom luciferase reporter, overnight; 360,000 compounds, 1.7% hits; AID 588405, 2011; inhibition, % at 20 µM;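 active = inhibition of at least 50% at 20 µM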
Numbers without * were called inactive. Only some compounds are listed: those with a hit (about 2.6% of all), similar ones and a draw of the others.

CN1C(=O)c2cccc(NCCCCCCN3C(=O)c4ccccc4C3=O)c2C1=O was read as KKLEB cytotox 2, HIF-2a inh 5, CF NFkB inh -7, Shn3 3UTR inh 88* and Peg3 prom inh 2.
COc1ccc(C(O)c2nc(-c3cc(F)cc(Cl)c3)cs2)cc1 (stereo unspecified) was read as KKLEB cytotox 5, HIF-2a inh -32, CF NFkB inh -8, Shn3 3UTR inh -48 and Peg3 prom inh -10.
`O=C(O)C1Cc2ccccc2CN1S(=O)(=O)c1ccc(Cl)cc1` (stereo unspecified) gave KKLEB cytotox -78*, HIF-2a inh 13, CF NFkB inh 59*, Shn3 3UTR inh 6 and Peg3 prom inh 7.
For CCOC(=O)N1CCN(C2=C(NS(=O)(=O)c3ccc(C)cc3)C(=O)c3ccccc3C2=O)CC1 the results were KKLEB cytotox 7, HIF-2a inh -5, CF NFkB inh 54*, Shn3 3UTR inh 23 and Peg3 prom inh 23.
Screening CN1c2ccccc2C(C)(C)C12C=Nc1c(ccc3ccccc13)O2 (stereo unspecified) returned KKLEB cytotox 5, HIF-2a inh -157, CF NFkB inh 7, Shn3 3UTR inh -29 and Peg3 prom inh -112.
Screening Cc1cccc(C)c1NC(=O)Nc1nc(C(N)c2ccccc2Cl)cs1 (stereo unspecified) returned KKLEB cytotox -3, HIF-2a inh 20, CF NFkB inh 2, Shn3 3UTR inh -16 and Peg3 prom inh 2.
CCCCCCCCNCCS(=O)(=O)NCc1ccccc1 was read as KKLEB cytotox -29, HIF-2a inh -7, CF NFkB inh 6, Shn3 3UTR inh 3 and Peg3 prom inh 64*.
CCOc1cc(C(=O)O/N=C(\N)c2ccccn2)cc(OCC)c1OCC was read as KKLEB cytotox 1, HIF-2a inh -56, CF NFkB inh -3, Shn3 3UTR inh -17 and Peg3 prom inh 84*.
O=C(CCCN1C(=O)/C(=C\c2cccs2)SC1=S)Nc1ccc(O)cc1 was read as KKLEB cytotox 0, HIF-2a inh 9, CF NFkB inh -10, Shn3 3UTR inh -1 and Peg3 prom inh 31.
`C=C1C(=O)O[C@H]2[C@H]1[C@@H](O)CC(=C)[C@@H]1CC(=O)[C@@H](C)[C@H]21` gave KKLEB cytotox 11, HIF-2a inh 26, CF NFkB inh 85*, Shn3 3UTR inh 73 and Peg3 prom inh 36.
CCN1C(N(C)CCc2c[nH]c3ccccc23)=N[C@@H](c2cccc(C(F)(F)F)c2)C(C(=O)OC)=C1C was read as KKLEB cytotox -24, HIF-2a inh 7, CF NFkB inh 23, Shn3 3UTR inh 2 and Peg3 prom inh 111*.
Screening CC(C)(C)n1nnnc1C(c1cccnc1)N1CCN(c2cccc(C(F)(F)F)c2)CC1 (stereo unspecified) returned KKLEB cytotox -2, HIF-2a inh 16, CF NFkB inh 9, Shn3 3UTR inh -6 and Peg3 prom inh 1.
CCCCCCCCCCn1c2c(c(=N)c3c1CCC3)CCC2 was read as KKLEB cytotox -64*, HIF-2a inh 64*, CF NFkB inh 59*, Shn3 3UTR inh 71 and Peg3 prom inh 98*.
For O=C(Nc1ccc2c(c1)CCC2)Nc1ccc2c(c1)OCO2 the results were KKLEB cytotox -4, HIF-2a inh -218, CF NFkB inh 18, Shn3 3UTR inh -72 and Peg3 prom inh -233.
`Cc1ccc(S(=O)(=O)n2cc(C=O)c3ccccc32)cc1` gave KKLEB cytotox -4, HIF-2a inh 20, CF NFkB inh -16 and Peg3 prom inh 30.
For COc1ccc2cc(-c3cc(C(=O)O)c4ccccc4n3)ccc2c1 the results were KKLEB cytotox -54*, HIF-2a inh 35, CF NFkB inh -2, Shn3 3UTR inh 66 and Peg3 prom inh 30.
For CC(=C\c1ccccc1)/C=C1/SC(=S)N(CCC(=O)O)C1=O the results were KKLEB cytotox 4, HIF-2a inh 81*, CF NFkB inh 6, Shn3 3UTR inh 5 and Peg3 prom inh -34.
`Cn1cc(CN2CCN(c3ccccc3)CC2)c2ccccc21` gave KKLEB cytotox -22, HIF-2a inh 2, CF NFkB inh -4, Shn3 3UTR inh -11 and Peg3 prom inh 6.
O=C(CC[C@H]1O[C@@H](n2cnc3c(NC(=O)c4ccccc4)ncnc32)[C@H](O)[C@@H]1O)NCc1cccc2ccccc12 was read as KKLEB cytotox 4, HIF-2a inh 15, CF NFkB inh -11, Shn3 3UTR inh -20 and Peg3 prom inh -8.
Screening COc1ccc2nc(C)cc(N/N=C/c3ccccc3)c2c1 returned KKLEB cytotox -5, HIF-2a inh -11, CF NFkB inh -312, Shn3 3UTR inh 19 and Peg3 prom inh 107*.
Clc1ccc(-n2cnc3c(Cl)ncnc32)cc1Cl was read as KKLEB cytotox -8, HIF-2a inh 0, CF NFkB inh -3, Shn3 3UTR inh 22 and Peg3 prom inh 74*.
`CC(Sc1cccc[n+]1[O-])C(=O)NC1CCCCC1C` (stereo unspecified) gave KKLEB cytotox -1, HIF-2a inh 13, CF NFkB inh 17, Shn3 3UTR inh 5 and Peg3 prom inh 3.
`C[C@H]1CN([C@@H](C)CO)C(=O)c2cccc(NC(=O)Nc3ccc(C(F)(F)F)cc3)c2O[C@@H]1CN(C)C(=O)Nc1ccc(F)cc1` gave KKLEB cytotox -7, HIF-2a inh -14, CF NFkB inh 6, Shn3 3UTR inh 15 and Peg3 prom inh 34.
For CCC(=C(c1ccc(O)cc1)c1ccc(OCCN(C)C)cc1)c1ccccc1 the results were KKLEB cytotox -5, HIF-2a inh 5, CF NFkB inh 14, Shn3 3UTR inh 14 and Peg3 prom inh -12.
For COc1cnc(-c2ccccn2)nc1N(C)c1ccccc1 the results were KKLEB cytotox -17, HIF-2a inh -173, CF NFkB inh -3, Shn3 3UTR inh 89* and Peg3 prom inh -50.
`COC(=O)/C(=C\c1ccc(O)cc1)c1nc2ccccc2[nH]1` gave KKLEB cytotox 6, HIF-2a inh -105, CF NFkB inh -4, Shn3 3UTR inh -63 and Peg3 prom inh -99.
CCOc1ccc(NC(=O)Cc2ccc(S(=O)(=O)N3CCOCC3)s2)cc1OCC was read as KKLEB cytotox 8, HIF-2a inh 19, CF NFkB inh -7, Shn3 3UTR inh 5 and Peg3 prom inh 5.
Screening COc1ccc(NC(=O)CC(C)NCCCN2CCCC2=O)cc1 (stereo unspecified) returned KKLEB cytotox 13, HIF-2a inh 4, CF NFkB inh -3, Shn3 3UTR inh -7 and Peg3 prom inh 7.
O=C(N/N=C/c1cc(Cl)ccc1O)c1ccc(Br)cc1 was read as KKLEB cytotox -31, HIF-2a inh -44, CF NFkB inh 57*, Shn3 3UTR inh 81 and Peg3 prom inh 45.
COC(=O)[C@@H]1[C@@H](C#N)C2(c3ccccc3-c3ccccc32)N(c2ccc(Cl)cc2)N1C#N was read as KKLEB cytotox -7, HIF-2a inh 64*, CF NFkB inh 10, Shn3 3UTR inh 60 and Peg3 prom inh 110*.
CCn1c(SCC(=O)c2cc(OC)ccc2OC)nnc1C(C)C was read as KKLEB cytotox 3, HIF-2a inh 5, CF NFkB inh -9, Shn3 3UTR inh -10 and Peg3 prom inh 3.
